Several values for one entry are separate records, joined by “and”; a condition that tells them apart may be missing. Equal values may be shown once. Records with an inconclusive call do not appear. Activity calls are given as the source filed them. Unless noted, the call rests on the fitted dose curve; in most records, active means well fitted curve in the direction sought with a large enough effect; inconclusive means small, poorly fitted or top-dose-only effect, or another doubt; inactive means no such curve, though single readings can be large; an effect the other way counts as inactive or inconclusive.
What was measured:
[1] = target: Lysosomal acid glucosylceramidase (Homo sapiens) (UniProt P04062); test: Glucocerebrosidase-p2 (AID 348; in the data active means potency below about 10 µM; further: potency means the concentration at half of the fitted maximal effect); conditions: purified GBA, blue fluorogenic substrate, 40 min
Procedure, shortened: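 Compounds titrated from 0.6 nM upwards against 0.2 nM enzyme in pH 5.9 citric acid/KH2PO4, taurocholate, tween-20; blue fluorogenic substrate 80 uM, 40 min room temperature, stopped and read Ex 365/Em 440 for AC50.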

[2] = AP1 Signaling Pathway (AID 357; active means well fitted curve in either direction with a large enough effect, not every such curve was filed as active; further: on the % scale 0 is the no-effect control and ±100 the full control effect); conditions: ME-180 AP-1-bla reporter, EGF-induced, beta-lactamase ratio, 5 h
Procedure, shortened: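 ME-180 cells with beta-lactamase reporter under AP-1 response element, stimulated with EC50 EGF; compounds tested in titration series, 5 h at 37 °C. CCF4 substrate added 2.5 h at room temperature; 460/530 nm emission ratio gave %activity and AC50.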

[3] = NFAT Signaling Pathway (AID 444; active means well fitted curve in either direction with a large enough effect, not every such curve was filed as active;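 further: carbachol stimulus at about its EC50 of 1 µM final; on the % scale 0 is the no-effect control and ±100 the full control effect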); conditions: Jurkat NFAT-bla M1, carbachol, beta-lactamase ratio, 5 h
Procedure, shortened: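 Jurkat cells with NFAT-driven β-lactamase reporter and co-expressed M1 receptor, stimulated with carbachol (final 1 uM, ~EC50), compound titration, 5 h at 37 °C. CCF4 loaded 1 h at RT; 460/530 nm ratio gave %activity and AC50.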

[4] = Stat Signaling Pathway (AID 446; active means well fitted curve in either direction with a large enough effect, not every such curve was filed as active;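 further: ME-180 cervical cancer cells given 40 pM IL-6 alongside compound; SIE-controlled beta-lactamase reporter measured as 460/530 nm FRET emission ratio; on the % scale 0 is the no-effect control and ±100 the full control effect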); conditions: ME-180 SIE beta-lactamase reporter, IL-6 stimulated, 5 h
Procedure, shortened: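 ME-180 SIE-bla cells; overnight plating; cpd + IL-6 40 pM, 5 h, 37 C; LiveBLAzer 2.5 h RT; 460/530 nm emission ratio. Normalized to 300 pM IL-6 and 125 nM JAK inhibitor controls.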

[5] = target: Glucocorticoid receptor (Homo sapiens) (UniProt P04150); test: GR-GFP Redistribution (AID 450;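 active means compounds whose dose series gives a full or clear partial fitted curve of increased nuclear translocation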; further: potency means the concentration at half of the fitted maximal effect); conditions: U2OS GR-GFP nuclear translocation, laser cytometry, 2 h
[6] = target: Glucocorticoid receptor (Homo sapiens) (UniProt P04150); test: GR-EFC Redistribution (AID 451; calls by dose curve; further: potency means the concentration at half of the fitted maximal effect); conditions: CHO-K1 GR-EFC translocation, beta-gal luminescence, 2 h
Procedure, shortened: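 CHO-K1 cells expressing nuclear EA and GR-ED fragments of b-gal; compounds titrated up to 46 uM final, 2 h at 37 C. GR nuclear translocation read as complemented b-gal luminescence after 1 h RT detection.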

[7] = target: Mitogen-activated protein kinase 10 (Mus musculus) (UniProt Q61831); test: JNK3 AlphaScreen Assay (AID 530; active means well fitted curve in either direction with a large enough effect, not every such curve was filed as active;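 further: kinase came from lysate of stimulated human HepG2 cells; signal reports phosphorylation of biotinylated GST-cJun 1-79 at Ser73 with 10 µM ATP; on the % scale 0 is the no-effect control and ±100 the full control effect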); conditions: JNK3 lysate, c-Jun phosphorylation; series mostly up to 11.4 µM
Procedure, shortened: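 Pre-activated (IL-1β/TNFα) JNK3 in HepG2 lysates phosphorylates biotin-GST-cJun(1-79), 10 uM ATP; anti-phospho-cJun(Ser73) AlphaScreen read at room temperature, pH 7.6 Tris buffer. Compounds pre-incubated 15 min as titrations.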

[8] = target: 3',5'-cyclic-AMP phosphodiesterase 4B (Homo sapiens) (UniProt Q07343); test: qHTS Assay for Inhibitors of PDE-IV (AID 607; active means well fitted activation curve with a large enough effect in the main read-out, with a control signal flat, not every such curve was filed as active; further: % of control where 0% means no effect); conditions: HEK293 ACTOne CNG channel cells, membrane potential fluorescence; series mostly up to 22.9 µM
Procedure, shortened: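 ACTOne HEK293 cells carry a modified cAMP-gated CNG channel and express endogenous PDE4; plated 1000 cells/well, compounds up to 22.9 uM final. Membrane-potential dye fluorescence (ex 535/em 590) was read; parental cells received 10 uM forskolin + 100 uM RO 20-1724.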

[9] = target: Guanine nucleotide-binding protein G(i) subunit alpha-1 (Homo sapiens) (UniProt P63096); test: qHTS Assay for Inhibitors of RGS12 GoLoco Motif Activity (Green Fluorophore) (AID 879); conditions: Galphai1/FITC-RGS12 GoLoco peptide, fluorescence polarization; series mostly up to 57.1 µM;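 further: 0% = labeled peptide with Gαi1 and full inhibition = labeled peptide alone without protein; negative values mean loss of peptide binding seen as reduced polarization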
Procedure, shortened: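 Fluorescence polarization assay: 50 nM Gαi1 with 10 nM FITC-labeled RGS12 GoLoco peptide in 10 mM Tris pH 7.5, 150 mM NaCl, 0.1 mM GDP, 0.05% NP40, 10 min at room temperature with compound.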

[10] = qHTS Assay for Identification of Small Molecule Antagonists for NFkB Signaling Pathway (AID 895; active means well fitted inhibition curve with a large enough effect in the signal ratio, with a control signal flat, not every such curve was filed as active; the % refers to the signal ratio; further: on the % scale 0 is the no-effect control and ±100 the full control effect); conditions: NFkB beta-lactamase reporter cells, FRET ratio 460/530, stimulated with 10 pM TNF alpha; series mostly up to 38.3 µM
Procedure, shortened: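 ME-180 NFkB-bla cells (beta-lactamase under NFkB response element), plated overnight, treated with compound then 10 pM TNF alpha (about EC50) for 5 hrs at 37 C. LiveBLAzer FRET read at 460/530 nm emission, 405 nm excitation.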

[11] = qHTS Assay for Identification of Small Molecule Agonists for Thrombopoietin (TPO) Signaling Pathway (AID 917); conditions: TPO signaling pathway reporter cells, agonist qHTS, stimulated with TPO at its EC50; series mostly up to 38.5 µM; further: on the % scale 0 is the no-effect control and ±100 the full control effect
Procedure, shortened: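 We measured Glycoprotein IIb promoter–luciferase output in IL-3-starved Ba/F3 murine cells expressing the human TPO receptor after 24 hrs at 37 C with compounds and 26 pM TPO.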

[12] = target: Pyruvate kinase PKM (Homo sapiens) (UniProt P14618); test: qHTS Assay for Activators of Human Muscle Pyruvate Kinase (AID 954; active means well fitted curve in the direction sought with a large enough effect, not every such curve was filed as active;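 further: 0% = uninhibited enzyme and -100% = no enzyme or full thiadiazolimine inhibition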); conditions: purified human muscle pyruvate kinase, luciferase-coupled luminescence, 1 h; series mostly up to 57.5 µM
Procedure, shortened: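 Luminescence from a luciferase ATP-detection/stop reagent reported PKM2 activity. Reactions contained 0.1 nM purified human enzyme, 0.5 mM PEP, 0.1 mM ADP and 7 mM MgCl2 at pH 7.2, run 1 h at RT.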

[13] = target: Alpha-galactosidase A (Homo sapiens) (UniProt P06280); test: Counterscreen for Glucocerebrosidase Inhibitors: qHTS Assay for Human alpha-Galactosidase at pH 4.5 (AID 992); conditions: purified enzyme, fluorogenic substrate; series mostly up to 76.9 µM; further: 0% is about no effect
Procedure, shortened: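 Enzyme at 2 nM final was combined with compound (0.7 nM to 77 uM) and 80 uM 4-methylumbelliferyl alpha-D-galactopyranoside in 50 mM citric acid, 0.005% Tween-20, pH 4.5. After 20 min at room temperature, fluorescence was read (Ex 365/Em 440 nm); AC50 came from Hill fits.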

[14] = target: alpha-glucosidase (Oryza sativa, rice) (UniProt Q653V4); test: Counterscreen for Glucocerebrosidase Inhibitors: qHTS Assay for Rice alpha-Glucosidase at pH 5.0 (AID 997); conditions: rice alpha-glucosidase enzyme activity; series mostly up to 76.9 µM;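 further: 0% = full activity with enzyme and -100% = basal without enzyme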
Procedure, shortened: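 Rice alpha-glucosidase (4 nM final) with 400 uM 4-methylumbelliferyl-alpha-D-glucopyranoside in citrate buffer pH 5.0, 20 min at room temperature, stopped at pH 10; fluorescence 365/440 nm, compounds 0.7 nM–77 uM, AC50 from Hill fits.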

[15] = target: Ubiquitin carboxyl-terminal hydrolase 1 (Homo sapiens) (UniProt O94782); test: Inhibitors of USP1/UAF1: Pilot qHTS (AID 504865); conditions: purified USP1/UAF1, Ub-rhodamine cleavage fluorescence; series mostly up to 114 µM;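 further: rhodamine fluorescence freed from ubiquitin-rhodamine substrate followed over time; top concentration of the series differs between compounds; on the % scale 0 is the no-effect control and ±100 the full control effect; nearly all actives have a fitted effect of over 35% in size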
Procedure, shortened: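 Kinetic fluorescence assay: 1nM USP1/UAF1, 15 min compound preincubation, then 150nM Ub-Rho; 480/540 nm.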

[16] = target: Luciferin 4-monooxygenase (Photinus pyralis) (UniProt P08659); test: Biochemical firefly luciferase enzyme assay for NPC (AID 624030);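 further: purified P. pyralis luciferase at 10 nM with luciferin and ATP substrate; 0% = DMSO and -100% = full luciferase inhibition by PTC124 control; nearly all actives have a fitted effect of over 70% in size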; conditions: purified P. pyralis luciferase, luminescence, 5 min; series mostly up to 58.6 µM
Procedure, shortened: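 Purified P. pyralis luciferase at 10 nM in 50 mM Tris Acetate (final), luminescence read within 5 minutes of enzyme addition to compounds. Activity normalised to PTC124 versus DMSO; concentration-response curves classed by r2, magnitude and activity.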

[17] = S16 Schwann cell viability assay (CellTiter-Glo assay) (AID 624031); conditions: S16 rat Schwann cells viability, 24 h; series mostly up to 57.5 µM;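 further: native untransfected S16 rat Schwann cells; cellular ATP luminescence as a viability measure; plate controls were DMSO-treated cells for no effect and cell-free wells for full effect; nearly all actives have a fitted effect of over 70% in size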
Procedure, shortened: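 Following overnight culture in 10% FBS DMEM, parental S16 rat Schwann cells are dosed for 24 h at 37 °C. Viability is read as CellTiter-Glo luminescence and expressed as % activity relative to DMSO (0%) and no-cell wells.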

[18] = S16 Schwann cell PMP22 intronic element firefly luciferase assay (AID 624032); conditions: S16 rat Schwann cells, PMP22 element FLuc, 24 h; series mostly up to 57.5 µM;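 further: plate controls were DMSO for no effect and PTC124 positive control mean for full effect; nearly all actives have a fitted effect of over 30% in size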
Procedure, shortened: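 Rat S16 Schwann cells stably carrying firefly luciferase driven by a PMP22 intronic element, in 10% FBS, treated 24 h at 37 C. ONE-Glo luminescence normalized to PTC124 control and DMSO (0%); curves classed by r2, magnitude and activity.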

[19] = qHTS profiling for inhibitors of Plasmodium falciparum proliferation (AID 504749);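 further: 0% = DMSO vehicle and full inhibition = artemisinin control; nearly all actives have a fitted effect of over 60% in size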; conditions: P. falciparum in erythrocytes, SYBR Green DNA, 72 h, at 28.7 µM (top of the series)
Procedure, shortened: (§1)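 P. falciparum-infected erythrocytes (0.3% parasitemia, 2.5% hematocrit) incubated with compound 72 h at 37 C, 5% CO2. Parasite DNA detected by SYBR Green after lysis, overnight at room temperature; normalised to 0.29 uM artemisinin and DMSO.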

[20] = system: 3D7; test: as above; conditions: P. falciparum in erythrocytes, SYBR Green DNA, 72 h; series mostly up to 28.7 µM
Procedure, shortened: as §1

[21] = system: 7G8; test: as above; conditions: P. falciparum in erythrocytes, SYBR Green DNA, 72 h; series mostly up to 28.7 µM
Procedure, shortened: as §1

[22] = system: AA1029; test: as above; conditions: P. falciparum in erythrocytes, SYBR Green DNA, 72 h; series mostly up to 28.7 µM
Procedure, shortened: as §1

[23] = system: AS120; test: as above; conditions: P. falciparum in erythrocytes, SYBR Green DNA, 72 h; series mostly up to 28.7 µM
Procedure, shortened: as §1

[24] = system: ATS189; test: as above; conditions: P. falciparum in erythrocytes, SYBR Green DNA, 72 h; series mostly up to 28.7 µM
Procedure, shortened: as §1

[25] = system: ATS95; test: as above; conditions: P. falciparum in erythrocytes, SYBR Green DNA, 72 h; series mostly up to 28.7 µM
Procedure, shortened: as §1

[26] = system: C2A; test: as above; conditions: P. falciparum in erythrocytes, SYBR Green DNA, 72 h; series mostly up to 28.7 µM
Procedure, shortened: as §1

[27] = system: CP185; test: as above; conditions: P. falciparum in erythrocytes, SYBR Green DNA, 72 h; series mostly up to 28.7 µM
Procedure, shortened: as §1

[28] = system: CP191; test: as above; conditions: P. falciparum in erythrocytes, SYBR Green DNA, 72 h; series mostly up to 28.7 µM
Procedure, shortened: as §1

[29] = system: CP192; test: as above; conditions: P. falciparum in erythrocytes, SYBR Green DNA, 72 h; series mostly up to 28.7 µM
Procedure, shortened: as §1

[30] = system: CP194; test: as above; conditions: P. falciparum in erythrocytes, SYBR Green DNA, 72 h; series mostly up to 28.7 µM
Procedure, shortened: as §1

[31] = system: CP201; test: as above; conditions: P. falciparum in erythrocytes, SYBR Green DNA, 72 h; series mostly up to 28.7 µM
Procedure, shortened: as §1

[32] = system: CP203; test: as above; conditions: P. falciparum in erythrocytes, SYBR Green DNA, 72 h; series mostly up to 28.7 µM
Procedure, shortened: as §1

[33] = system: CP211; test: as above; conditions: P. falciparum in erythrocytes, SYBR Green DNA, 72 h; series mostly up to 28.7 µM
Procedure, shortened: as §1

[34] = system: CP215; test: as above; conditions: P. falciparum in erythrocytes, SYBR Green DNA, 72 h; series mostly up to 28.7 µM
Procedure, shortened: as §1

[35] = system: CP217; test: as above; conditions: P. falciparum in erythrocytes, SYBR Green DNA, 72 h; series mostly up to 28.7 µM
Procedure, shortened: as §1

[36] = system: CP237; test: as above; conditions: P. falciparum in erythrocytes, SYBR Green DNA, 72 h; series mostly up to 28.7 µM
Procedure, shortened: as §1

Sequence of Glucocorticoid receptor (Homo sapiens) (P04150 whole entry, looked up, the tested form may be a part): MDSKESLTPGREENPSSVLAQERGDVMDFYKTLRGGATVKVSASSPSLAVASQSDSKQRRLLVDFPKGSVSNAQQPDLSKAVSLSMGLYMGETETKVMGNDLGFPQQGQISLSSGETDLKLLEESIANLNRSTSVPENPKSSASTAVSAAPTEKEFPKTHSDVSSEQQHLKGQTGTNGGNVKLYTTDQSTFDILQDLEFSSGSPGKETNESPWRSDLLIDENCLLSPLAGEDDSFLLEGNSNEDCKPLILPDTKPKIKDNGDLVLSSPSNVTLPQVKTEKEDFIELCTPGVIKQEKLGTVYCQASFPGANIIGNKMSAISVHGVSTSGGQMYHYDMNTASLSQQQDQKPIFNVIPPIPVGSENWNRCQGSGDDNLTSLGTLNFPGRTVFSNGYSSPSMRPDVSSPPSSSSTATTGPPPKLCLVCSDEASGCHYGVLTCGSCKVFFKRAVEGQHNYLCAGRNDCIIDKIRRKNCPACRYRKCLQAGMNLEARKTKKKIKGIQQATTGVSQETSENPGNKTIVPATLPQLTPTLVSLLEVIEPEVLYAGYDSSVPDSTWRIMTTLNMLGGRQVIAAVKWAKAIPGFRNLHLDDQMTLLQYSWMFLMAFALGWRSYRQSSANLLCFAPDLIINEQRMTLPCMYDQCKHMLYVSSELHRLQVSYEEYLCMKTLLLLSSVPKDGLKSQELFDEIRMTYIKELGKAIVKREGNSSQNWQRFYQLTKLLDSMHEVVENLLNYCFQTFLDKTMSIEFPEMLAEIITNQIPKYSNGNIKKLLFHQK
Sequence of 3',5'-cyclic-AMP phosphodiesterase 4B (Homo sapiens) (Q07343 whole entry, looked up): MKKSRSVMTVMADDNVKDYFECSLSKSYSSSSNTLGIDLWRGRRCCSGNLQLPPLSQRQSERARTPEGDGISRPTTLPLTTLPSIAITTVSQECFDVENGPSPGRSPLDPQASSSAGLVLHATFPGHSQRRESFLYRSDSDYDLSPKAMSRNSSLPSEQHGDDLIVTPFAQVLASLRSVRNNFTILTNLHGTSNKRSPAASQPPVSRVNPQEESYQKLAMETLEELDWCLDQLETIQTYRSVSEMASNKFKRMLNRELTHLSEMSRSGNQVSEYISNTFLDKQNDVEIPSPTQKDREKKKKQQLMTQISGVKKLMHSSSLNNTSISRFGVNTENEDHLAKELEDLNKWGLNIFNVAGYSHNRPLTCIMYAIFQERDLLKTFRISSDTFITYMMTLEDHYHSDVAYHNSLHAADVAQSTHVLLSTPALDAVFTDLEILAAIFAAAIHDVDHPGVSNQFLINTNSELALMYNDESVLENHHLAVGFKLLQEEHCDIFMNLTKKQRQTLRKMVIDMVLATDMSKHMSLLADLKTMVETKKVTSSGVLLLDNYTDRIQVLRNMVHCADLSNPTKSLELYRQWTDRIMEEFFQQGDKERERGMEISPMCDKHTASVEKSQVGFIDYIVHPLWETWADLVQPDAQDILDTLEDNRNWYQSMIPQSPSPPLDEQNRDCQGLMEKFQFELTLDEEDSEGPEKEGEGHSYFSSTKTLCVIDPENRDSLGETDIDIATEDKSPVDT
Sequence of Alpha-galactosidase A (Homo sapiens) (P06280 whole entry, looked up): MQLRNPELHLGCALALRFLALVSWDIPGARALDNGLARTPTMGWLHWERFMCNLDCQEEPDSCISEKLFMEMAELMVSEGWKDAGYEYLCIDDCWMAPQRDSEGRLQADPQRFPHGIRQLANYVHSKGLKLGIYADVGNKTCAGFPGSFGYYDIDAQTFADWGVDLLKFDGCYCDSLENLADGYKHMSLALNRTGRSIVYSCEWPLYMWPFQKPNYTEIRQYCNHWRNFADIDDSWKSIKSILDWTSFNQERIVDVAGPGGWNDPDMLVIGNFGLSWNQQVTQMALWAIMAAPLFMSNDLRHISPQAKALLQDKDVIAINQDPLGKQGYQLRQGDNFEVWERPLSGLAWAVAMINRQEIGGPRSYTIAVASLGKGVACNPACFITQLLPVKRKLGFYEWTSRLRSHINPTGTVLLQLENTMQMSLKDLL
Sequence of Guanine nucleotide-binding protein G(i) subunit alpha-1 (Homo sapiens) (P63096 whole entry, looked up): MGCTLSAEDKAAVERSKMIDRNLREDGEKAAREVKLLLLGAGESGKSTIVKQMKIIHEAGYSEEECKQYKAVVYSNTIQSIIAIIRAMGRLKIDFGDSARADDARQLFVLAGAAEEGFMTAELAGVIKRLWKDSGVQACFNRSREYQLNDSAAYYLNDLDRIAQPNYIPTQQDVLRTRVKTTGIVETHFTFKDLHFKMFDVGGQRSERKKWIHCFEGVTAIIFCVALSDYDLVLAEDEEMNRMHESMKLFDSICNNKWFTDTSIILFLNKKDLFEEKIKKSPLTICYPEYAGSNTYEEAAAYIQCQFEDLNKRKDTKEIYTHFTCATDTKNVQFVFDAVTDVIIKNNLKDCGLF
Sequence of Luciferin 4-monooxygenase (Photinus pyralis) (P08659 whole entry, looked up): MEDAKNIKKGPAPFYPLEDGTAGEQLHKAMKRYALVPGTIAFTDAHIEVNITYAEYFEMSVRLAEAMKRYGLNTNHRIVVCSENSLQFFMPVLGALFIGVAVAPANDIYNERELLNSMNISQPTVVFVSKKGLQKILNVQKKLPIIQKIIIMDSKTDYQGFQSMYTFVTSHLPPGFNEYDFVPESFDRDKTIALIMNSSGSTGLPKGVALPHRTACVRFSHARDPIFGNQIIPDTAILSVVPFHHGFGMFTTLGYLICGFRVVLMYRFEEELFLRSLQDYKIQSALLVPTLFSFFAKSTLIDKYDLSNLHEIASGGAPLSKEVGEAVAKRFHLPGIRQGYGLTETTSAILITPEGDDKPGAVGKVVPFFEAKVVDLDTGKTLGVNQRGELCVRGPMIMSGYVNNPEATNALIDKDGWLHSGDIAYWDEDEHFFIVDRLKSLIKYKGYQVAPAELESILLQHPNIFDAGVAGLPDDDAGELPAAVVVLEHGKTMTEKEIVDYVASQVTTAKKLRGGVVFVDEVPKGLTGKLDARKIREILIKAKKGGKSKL
Sequence of Pyruvate kinase PKM (Homo sapiens) (P14618 whole entry, looked up): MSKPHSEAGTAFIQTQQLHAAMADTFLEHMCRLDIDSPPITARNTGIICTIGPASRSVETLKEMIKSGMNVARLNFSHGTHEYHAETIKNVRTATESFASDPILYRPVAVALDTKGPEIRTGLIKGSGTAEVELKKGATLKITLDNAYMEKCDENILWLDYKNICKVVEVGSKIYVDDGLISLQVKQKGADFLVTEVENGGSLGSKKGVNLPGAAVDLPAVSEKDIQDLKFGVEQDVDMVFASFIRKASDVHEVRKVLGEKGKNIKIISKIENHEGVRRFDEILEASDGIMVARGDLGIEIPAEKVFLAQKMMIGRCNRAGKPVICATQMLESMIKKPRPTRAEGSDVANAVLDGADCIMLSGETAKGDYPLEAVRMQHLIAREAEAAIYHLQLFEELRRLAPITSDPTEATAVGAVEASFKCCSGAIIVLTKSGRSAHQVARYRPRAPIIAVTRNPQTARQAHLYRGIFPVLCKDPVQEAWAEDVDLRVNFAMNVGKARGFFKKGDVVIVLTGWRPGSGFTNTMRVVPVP
Sequence of Ubiquitin carboxyl-terminal hydrolase 1 (Homo sapiens) (O94782 whole entry, looked up): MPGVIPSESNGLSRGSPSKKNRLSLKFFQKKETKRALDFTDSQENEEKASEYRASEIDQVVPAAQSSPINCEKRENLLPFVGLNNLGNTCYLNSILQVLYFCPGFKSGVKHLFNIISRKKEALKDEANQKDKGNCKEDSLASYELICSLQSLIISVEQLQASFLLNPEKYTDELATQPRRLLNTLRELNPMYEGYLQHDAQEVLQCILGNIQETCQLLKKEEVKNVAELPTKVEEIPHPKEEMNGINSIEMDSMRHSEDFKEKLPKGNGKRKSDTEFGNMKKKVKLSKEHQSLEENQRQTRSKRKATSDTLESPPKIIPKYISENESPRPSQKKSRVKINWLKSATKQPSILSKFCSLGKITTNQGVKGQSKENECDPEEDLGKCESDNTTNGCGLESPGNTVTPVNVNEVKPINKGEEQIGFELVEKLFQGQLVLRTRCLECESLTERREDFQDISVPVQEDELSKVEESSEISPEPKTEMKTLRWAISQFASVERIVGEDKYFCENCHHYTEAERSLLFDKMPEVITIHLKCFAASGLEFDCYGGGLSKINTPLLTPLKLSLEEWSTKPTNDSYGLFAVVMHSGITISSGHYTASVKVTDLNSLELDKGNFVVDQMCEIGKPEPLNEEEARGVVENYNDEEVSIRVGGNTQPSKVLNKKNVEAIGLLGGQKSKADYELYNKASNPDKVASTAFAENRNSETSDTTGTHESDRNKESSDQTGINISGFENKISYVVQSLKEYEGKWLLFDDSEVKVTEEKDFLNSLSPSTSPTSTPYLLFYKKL
Sequence of Lysosomal acid glucosylceramidase (Homo sapiens) (P04062 whole entry, looked up): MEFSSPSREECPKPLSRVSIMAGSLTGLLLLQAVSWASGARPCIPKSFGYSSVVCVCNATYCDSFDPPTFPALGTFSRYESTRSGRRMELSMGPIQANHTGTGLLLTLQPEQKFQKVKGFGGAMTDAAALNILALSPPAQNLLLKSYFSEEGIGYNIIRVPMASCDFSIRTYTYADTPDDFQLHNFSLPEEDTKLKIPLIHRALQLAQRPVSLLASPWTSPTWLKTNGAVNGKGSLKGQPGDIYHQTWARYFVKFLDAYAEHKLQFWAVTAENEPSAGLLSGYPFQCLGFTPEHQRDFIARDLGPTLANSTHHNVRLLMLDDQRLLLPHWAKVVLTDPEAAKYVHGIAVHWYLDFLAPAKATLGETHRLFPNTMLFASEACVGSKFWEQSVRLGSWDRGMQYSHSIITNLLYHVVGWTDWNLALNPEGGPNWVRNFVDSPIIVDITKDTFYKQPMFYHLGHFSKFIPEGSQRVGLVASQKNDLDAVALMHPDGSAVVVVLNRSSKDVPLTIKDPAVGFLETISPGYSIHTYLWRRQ

Cc1cn([C@H]2C[C@H](N=[N+]=[N-])[C@H](CO)O2)c(=O)[nH]c1=O
inactive: Potency [1] > 11.4 µM | activity change, negative = inhibition ([2]; at 7.69 µM (top of the series)) 11.1% | activity change, negative = inhibition ([2]; at 38 µM (top of the series)) 1.21% | activity change, negative = inhibition ([3]; at 7.69 µM (top of the series)) 5.39% | activity change, negative = inhibition ([3]; at 38 µM (top of the series)) -4.43% | activity, negative = inhibition ([4]; at 7.69 µM (top of the series)) -1.74% | activity, negative = inhibition ([4]; at 38 µM (top of the series)) 22.1% | Potency [5] > 46 µM | Potency [6] > 46 µM and > 9.22 µM | Potency [7] | Potency [8] | outcome [9] | Potency [10] | outcome [11] | outcome [12] | outcome [13] | Potency [14] | Potency [15] | outcome [16] | Potency [17] | Potency [18] | activity, negative = inhibition ([19]; parasite line A) 7.02% | activity, negative = inhibition ([19]; parasite line B) 2.08% | Potency [20] | Potency [21] | Potency [22] | Potency [23] | Potency [24] | Potency [25] | Potency [26] | Potency [27] | Potency [28] | Potency [29] | Potency [30] | Potency [31] | Potency [32] | Potency [33] | Potency [34] | Potency [35] | Potency [36]
